One experiment concerns the target T1, GST-SND1(1-203) (Arabidopsis thaliana, UniProt Q9LPI7 1-203).
T1 sequence: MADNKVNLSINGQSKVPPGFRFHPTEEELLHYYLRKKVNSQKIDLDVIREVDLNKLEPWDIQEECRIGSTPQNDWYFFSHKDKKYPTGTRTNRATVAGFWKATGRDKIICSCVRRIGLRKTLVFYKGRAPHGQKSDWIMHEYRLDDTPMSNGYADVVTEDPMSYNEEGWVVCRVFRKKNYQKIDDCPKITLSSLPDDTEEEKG
The experiment is described as follows: universal protein binding microarray (PBM); transcription factors of Arabidopsis thaliana; high values mean tight binding. The following applies: protein: recombinant; tags: GST; chain copies: 2; dsDNA, one strand shown. In short, it runs like this:
(§1)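 Protein amounts were determined by A280 or anti-GST western blot after glutathione–Sepharose 4B purification of GST-tagged proteins induced in cells, with zinc acetate included for zinc-finger proteins. Duplicate runs at 200 to 500 nM final were done on custom all-10-mer Agilent 4 × 180K arrays made double-stranded by primer extension. The normalised enrichment score (E-score) over gapped and ungapped 8-mers is the measure of binding.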
For the sequence AAGCGTAA, the binding signal was 0.426 E-score.
Still for that read-out and setting: the value for CAACACGC was 0.259 E-score.
Still for that read-out and setting: the value for GAACACGC was 0.158 E-score; that for CGTCAACG was 0.0973 E-score.
The same measure, in the same setting: the value for ACGTCACT was 0.314 E-score.
ACACTCAA: the binding signal came out at 0.264 E-score.
The same measure, in the same setting: the value for CGTGCACG was 0.0947 E-score; that for ATGTCAAC was 0.0631 E-score; that for GACTTTTA was 0.0841 E-score.
Still for that read-out and setting: the value for CAAAGTCA was 0.0515 E-score; that for ACGTCTCC was 0.182 E-score.
Same read-out and setting: the value for TGACGTAA was 0.482 E-score; that for AAAGTCAT was 0.162 E-score; that for AATAGCGT was 0.383 E-score.
AACTTGAC: the binding signal was 0.136 E-score.
Same read-out and setting: the value for ATTCCGTG was 0.135 E-score; that for ACGCAATA was 0.419 E-score.

A further experiment has as its target T2, GST-VND3 NAC domain (Arabidopsis thaliana, UniProt Q9FH59 12-162).
T2 sequence: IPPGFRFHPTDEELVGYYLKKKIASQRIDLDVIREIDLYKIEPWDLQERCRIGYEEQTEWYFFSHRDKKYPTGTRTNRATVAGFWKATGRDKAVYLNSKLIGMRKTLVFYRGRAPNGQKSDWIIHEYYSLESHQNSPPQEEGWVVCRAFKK
The description is as above. The note with it: protein: recombinant; tags: GST; chain copies: 2; dsDNA, one strand shown. In outline:
as §1
ACGCAACC: the binding signal worked out at 0.416 E-score.
Still for that read-out and setting: the value for ACGGAAGC was 0.385 E-score; that for CTTGCGTC was 0.0748 E-score.
Still for that read-out and setting: the value for GTCACGCA was 0.167 E-score; that for ATTGCGTG was 0.441 E-score; that for AGTTTGAC was 0.0521 E-score.
The same measure, in the same setting: the value for GTTGACTA was 0.158 E-score; that for ATAGCGTG was 0.218 E-score.
GATTGACC: the binding signal stood at 0.138 E-score.
With CACGTTAA, the binding signal amounted to 0.184 E-score.
Still for that read-out and setting: under AGTCAAAA stands 0.104 E-score.
In the case of TAGAGTAA, the binding signal worked out at 0.117 E-score.
Still for that read-out and setting: under GACGCAAA stands 0.135 E-score; under AGACACGC, 0.0792 E-score.
Still for that read-out and setting: the value for CTTGCGTA was 0.416 E-score; that for TAACGTGA was 0.251 E-score; that for TAAGTCAA was 0.0988 E-score.
Consider ACGCAAGG, for which the binding signal was found to be 0.122 E-score.
On to GACGTCAA, for which the binding signal turned out to be 0.126 E-score.
Same read-out and setting: under AAACGTGT stands 0.328 E-score.
Still for that read-out and setting: under TAAGGTCA stands 0.223 E-score.
The same measure, in the same setting: under AAGCGTAA stands 0.13 E-score.
Regarding CAACACGC, the binding signal was determined as 0.162 E-score.
Same read-out and setting: under GAACACGC stands 0.138 E-score; under CGTCAACG, 0.0692 E-score.
On the same count and under the same terms, under ACGTCACT stands 0.355 E-score.
The same measure, in the same setting: under ACACTCAA stands 0.092 E-score.
As to CGTGCACG, the binding signal is 0.426 E-score.
Same read-out and setting: under ATGTCAAC stands 0.089 E-score; under GACTTTTA, 0.0985 E-score.
Turning to CAAAGTCA, the binding signal was determined as 0.0817 E-score.
Still for that read-out and setting: under ACGTCTCC stands 0.34 E-score.
Same read-out and setting: under TGACGTAA stands 0.406 E-score; under AAAGTCAT, 0.0602 E-score.
The same measure, in the same setting: the value for AATAGCGT was 0.119 E-score; that for AACTTGAC was 0.152 E-score.
Consider ATTCCGTG, for which the binding signal was determined as 0.386 E-score.
In the case of ACGCAATA, the binding signal came out at 0.312 E-score.

A further experiment addresses T3, GST-VND7 NAC domain (Arabidopsis thaliana, UniProt Q9C8W9 9-158).
T3 sequence: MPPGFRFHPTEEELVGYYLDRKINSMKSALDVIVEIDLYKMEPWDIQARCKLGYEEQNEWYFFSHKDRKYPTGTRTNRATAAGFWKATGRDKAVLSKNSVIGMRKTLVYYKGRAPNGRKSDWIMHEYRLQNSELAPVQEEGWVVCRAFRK
The experiment is described as above. The note with it: protein: recombinant; tags: GST; chain copies: 2; dsDNA, one strand shown. In short, it runs like this: as §1
Consider ACGCAACC, for which the binding signal amounted to 0.443 E-score.
On the same count and under the same terms, under ACGGAAGC stands 0.266 E-score; under CTTGCGTC, 0.058 E-score.
Same read-out and setting: the value for GTCACGCA was 0.252 E-score.
The same measure, in the same setting: the value for ATTGCGTG was 0.46 E-score.
Consider AGTTTGAC, for which the binding signal amounted to 0.095 E-score.
Consider GTTGACTA, for which the binding signal was found to be 0.0849 E-score.
Same read-out and setting: the value for ATAGCGTG was 0.15 E-score; that for GATTGACC was 0.059 E-score.
Same read-out and setting: under CACGTTAA stands 0.156 E-score; under AGTCAAAA, 0.0632 E-score; under TAGAGTAA, 0.128 E-score.
Same read-out and setting: under GACGCAAA stands 0.099 E-score; under AGACACGC, 0.165 E-score.
With CTTGCGTA, the binding signal amounted to 0.394 E-score.
On the same count and under the same terms, the value for TAACGTGA was 0.0561 E-score.
The same measure, in the same setting: the value for TAAGTCAA was 0.145 E-score.
The same measure, in the same setting: the value for ACGCAAGG was 0.128 E-score; that for GACGTCAA was 0.0526 E-score.
For AAACGTGT, the binding signal was 0.306 E-score.
Regarding TAAGGTCA, the binding signal came to 0.143 E-score.
Still for that read-out and setting: the value for AAGCGTAA was 0.115 E-score; that for CAACACGC was 0.218 E-score.
The same measure, in the same setting: under GAACACGC stands 0.174 E-score.
In the case of CGTCAACG, the binding signal worked out at 0.0989 E-score.
For ACGTCACT, the binding signal came out at 0.328 E-score.
Take ACACTCAA: the binding signal is 0.185 E-score.
The same measure, in the same setting: the value for CGTGCACG was 0.391 E-score; that for ATGTCAAC was 0.124 E-score; that for GACTTTTA was 0.149 E-score.
The same measure, in the same setting: the value for CAAAGTCA was 0.0536 E-score; that for ACGTCTCC was 0.322 E-score; that for TGACGTAA was 0.392 E-score.
The same measure, in the same setting: the value for AAAGTCAT was 0.121 E-score; that for AATAGCGT was 0.191 E-score.
Take AACTTGAC: the binding signal is 0.0683 E-score.
Still for that read-out and setting: the value for ATTCCGTG was 0.41 E-score; that for ACGCAATA was 0.288 E-score.
